ChEMBL document CHEMBL4513216, “Probing the Open Global Health Chemical Diversity Library for Multistage-Active Starting Points for Next-Generation Antimalarials” (ACS Infect Dis, 2020)
The campaign covered roughly 69,000 compounds. About 8,600 (12%) showed an effect of 50% or more. This is one part of a sample in which strong results are shown more often than they occur.

Test system: Plasmodium berghei
Assay: Screen against P. berghei liver stage (PbLuc), transformed with Luciferase, at 10uM
Format: functional, HepG2
Conditions: tested at 10 uM

SMILES | INHIBITION
CCCN1CCC(CC(=O)N(C)CC(=O)c2ccc(O)cc2)CC1 | 56.1%
FC(F)(F)c1cccc(OC2CCN(Cc3c[nH]cn3)CC2)c1 | 88%
Cc1ncsc1CCC(=O)N1CCCC1c1cccnc1 (stereo unspecified) | -2.79%
CC1(C)[C@@H]2CC=C(CN3CCCn4nc(C(=O)O)cc4C3)[C@H]1C2 | 65.6%
Cn1nc(Cn2ccnc2)c2c1CN(c1ncccn1)C2 | 3.88%
CS(=O)(=O)N1CCN(c2ccc3ccc(C(=O)NC4CC4)cn23)CC1 | 22.3%
Cc1ccc(C(=O)NCC(C)Cn2ccnc2C)c(=O)[nH]1 (stereo unspecified) | 55.5%
CC(O)CNCc1ccccc1C(F)(F)F (stereo unspecified) | 37.7%
COCCNC(=O)c1cc(-n2cccc2)ccc1Cl | 22.2%
CC(C)(C)C(=O)Cn1nc(C2CC2)cc(C(F)(F)F)c1=O | 77.6%
O=C(O)c1cc(S(=O)(=O)Nc2cccc(F)c2F)cc2c1OCCO2 | 22.3%
Cc1cnn(CC2CCCN2Cc2noc(C3CC3)n2)c1 (stereo unspecified) | 37.9%
O=C(CN1CCC[C@@H]1C(=O)O)NCCOc1cccc(C(F)(F)F)c1 | -0.18%
CO[C@@H]1CC[C@@H](N(C)C(=O)c2cn3cc(C)ccc3n2)[C@H]1O | -2.65%
CCc1csc(CNC2CCN(c3ccc(C)cc3)CC2)n1 | 1.94%
COc1ccc(C(NCc2cccc(O)c2)C2CC2)cc1 (stereo unspecified) | 3.84%
CCN1CCC2(C=C(C(=O)N(C)C)c3ccccc32)CC1 | 41.2%
CCN(CC)c1ccc(C(=O)N2C[C@H]3CC[C@@H](C2)N(CCOC)C3)cc1 | 25.4%
CN(C)CC(=O)N1Cc2nnn(C)c2C(COCC2CC2)C1 (stereo unspecified) | 24%
Cc1oc(C(=O)O)cc1S(=O)(=O)Nc1cc(Br)ccc1F | -0.96%
O=C(NCc1ccncc1)C1CN(c2nc3ccccc3s2)CCN1 (stereo unspecified) | 30.4%
CC(C)NC(=O)C1CCc2nnc(C(C)(C)C)n21 (stereo unspecified) | -15.5%
Cc1noc(Cl)c1CC(=O)N1CCC(Nc2cccnn2)CC1 | 18.04%
CCc1cccc(NC(=O)CCC(=O)N(C)Cc2nc(C)c[nH]2)c1 | 12.8%
C=C(C)COc1ccccc1CN1CCC(C(=O)NCC)C1 (stereo unspecified) | 3.06%
COc1cc(-c2ccc(F)c3c2OC(CN)C3)cc(OC)c1OC (stereo unspecified) | 31.9%

SMILES | INHIBITION
CS(=O)(=O)NCCNC(=O)Cc1ccc(Br)s1 | -62.1%
CCc1nc2c(c(N3CCOCC3)n1)CCN(C(=O)N1CCCC1)CC2 | -28.4%
CC(C)c1nc2c(n1C)CCN(Cc1nc(-c3ccoc3)no1)C2 | 25.6%
O=C(c1cnns1)N1CCN(Cc2ccc(F)cc2Cl)CC1 | -18.2%
CCC(=O)N1CCC2(CC1)c1nc[nH]c1CCN2S(C)(=O)=O | 1.81%
O=C(c1ccco1)N(CC(F)(F)F)C1CCOCC1 | 61.3%
O=c1oc2ccccc2n1CCN(CC1CCOC1)C1CC1 (stereo unspecified) | 51.3%
COc1ccc2c(c1)C(C(=O)NCCCN1CCN(C)CC1)CC(=O)N2 (stereo unspecified) | 26%
Cc1ccc(NC(=O)N2CCOC(C(N)=O)C2)cc1C(F)(F)F (stereo unspecified) | -14.3%
COc1ccc(N2CCN(C(=O)[C@@H]3C[C@@H](O)CN3)CC2(C)C)cc1 | 35.3%
c1cc2n(n1)CC(CNCc1ccc(OC3CCCC3)nc1)CN2 (stereo unspecified) | 41.5%
COC(=O)COn1c(SC(C)C)nc2ccccc2c1=O | 28.3%
Cc1cc(C(=O)N2CCOC(c3nc(C)n[nH]3)C2)[nH]n1 (stereo unspecified) | 28.5%
Cc1cc(CC(C)NC(=O)COc2ccc(F)cc2F)[nH]n1 (stereo unspecified) | 40.6%
c1ccc(Cc2nnc(CN3CCCC(Cn4cncn4)C3)o2)cc1 (stereo unspecified) | -15.3%
O=C(c1ccn(-c2ccccc2)n1)N1CCCC(n2cccn2)C1 (stereo unspecified) | 2.97%
NC(CC1CCCC1)c1ccc(Oc2ccccc2)cc1 (stereo unspecified) | 80.1%
NC(=O)CCn1cc(CNCc2csc(N)n2)c2ccccc21 | 60.9%
Cc1nc(NCC2CC2)nc2c1COCC21CCNC1 (stereo unspecified) | 38.1%
Cc1ccsc1CN(Cc1cccnc1)C1CC(C)(C)NC(C)(C)C1 | 33.7%
CCN(CCNS(=O)(=O)C1CCOCC1)C(=O)OC(C)(C)C | -21.2%
O=C(c1ccc(S(=O)(=O)NCC(F)F)cc1)N1CC[C@H]2CNC[C@H]21 | 43.7%
O=C(COc1ccccc1)N(Cc1ccncc1)C1CC1 | 61.9%
CC(=O)N1CCN(C(=O)CCCc2nc(C(C)C)no2)CC1 | -8.61%
Cn1cccc1CN1CCc2c(nc(-c3ccccn3)[nH]c2=O)C1 | 6.32%
